# TDP1 cell noCPT: qHTS for Inhibitors of human tyrosyl-DNA phosphodiesterase 1 (TDP1): qHTS in cells in absence of CPT | Potency, µM (highest dose often 46.2 µM), for the others: top-dose activity change, negative = growth inhibition, usual class: inhibitors | actives 15% (n = 420,000) | DT40 Tdp1-/- hTDP1 cells, no CPT, ATP luminescence, 48 h; further: potency means the concentration at half of the fitted maximal effect; nearly all actives have a fitted effect of over 55% in size
#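 Stably hTDP1-transfected Tdp1-null chicken DT40 cells were treated with library compounds minus camptothecin and grown for at least 48 hr at 37 °C, after which cellular ATP was quantified by luminescence.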
# DT40 TDP1 CPT: qHTS for Inhibitors of human tyrosyl-DNA phosphodiesterase 1 (TDP1): qHTS in cells in presence of CPT. chicken DT40 Tdp1-/-;hTDP1 cells + 20 nM CPT, ATP luminescence, 48 h. Potency, µM (top dose mostly 46.2 µM), inactives show at the highest dose activity change, negative = growth inhibition, actives largely listed as inhibitors. actives 12% (n = 420,000). AID 686979, 2013; further: potency means the concentration at half of the fitted maximal effect; nearly all actives have a fitted effect of over 55% in size
#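 Chicken DT40 Tdp1-/- cells complemented with human TDP1, 400 cells/well, exposed to compounds plus 20 nM camptothecin for at least 48 h at 37 C; viability read as ATP content by CellTiter-Glo luminescence.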
# IL1B secr inh: qHTS for Inhibitors of Inflammasome Signaling: IL-1-beta AlphaLISA Primary Screen; THP-1 LPS/ATP IL-1B secretion, AlphaLISA, 16 h; hits give low values; activity change, % at 57.5 µM; actives 4.7% (n = 360,000); AID 743279, 2014; in the data active means activity change below about -50%; inconclusive means mostly about -30% to -49%
#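 Secreted IL-1B measured by AlphaLISA bead assay after 16 h compound exposure of THP-1 cells; compounds (final up to 57.5 uM) added 1 h before LPS (250 ng/mL) and ATP (1.25 mM) stimulation; lower signal means less secretion.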
# HT1080 IDH1KD tx: qHTS for induction of synthetic lethality in tumor cells producing 2HG: qHTS for the HT-1080-IDH1KD cell line. actives 2% (n = 360,000). AID 686971, 2013. HT-1080 IDH1 knockdown viability, ATP luminescence, 48 h. Potency, µM (top dose mostly 46.1 µM), for the others: top-dose activity, negative = toxicity, usual class: cytotoxic;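 further: potency means the concentration at half of the fitted maximal effect; 0% = DMSO wells and -100% = cell-free medium wells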
#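 % activity derives from luminescence (CellTiter-Glo), normalised to DMSO and no-cell wells. HT-1080-IDH1KD cells, 750/well, had 48 h compound exposure at 37 °C.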
# ELG1 DNA repair: qHTS screen for small molecules that inhibit ELG1-dependent DNA repair in human embryonic kidney (HEK293T) cells expressing luciferase-tagged ELG1. HEK293T ELG1-luciferase reporter, luminescence, 16 h; DNA damage induced by 5-fluorouridine. Potency, µM (series often up to 46.1 µM), without a hit: at the top dose activity change, negative = inhibition, most hits filed as inhibitors. actives 2.3% (n = 330,000). AID 504467, 2011; further: potency means the concentration at half of the fitted maximal effect; nearly all actives have a fitted effect of over 55% in size
#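 Quantitative HTS, concentration-response format. 2,000 cells/well co-treated with 5-fluorouridine and compound, 16 hr in 5% CO2 at 37 °C; ONE-Glo luminescence read after 30 min.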
# HT1080NT lethal: qHTS for induction of synthetic lethality in tumor cells producing 2HG: qHTS for the HT-1080-NT fibrosarcoma cell line; HT-1080-NT fibrosarcoma viability, CellTiter-Glo ATP luminescence, 48 h; Potency, µM (top dose mostly 46.1 µM), for the others: top-dose activity, negative = less viability, hits mostly cytotoxic; actives 1.6% (n = 360,000); AID 686970, 2013;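 further: NT is the 2HG producing partner of a matched IDH1 knockdown line; potency means the concentration at half of the fitted maximal effect; 0% = DMSO-treated cells and -100% = media-only wells without cells; nearly all actives have a fitted effect of over 55% in size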
#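 Luminescent CellTiter-Glo readout after 48 hours of compound exposure at 37 degrees C defined viability of HT-1080-NT cells. Activity was normalized to DMSO wells and cell-free media wells; concentration-response curves were fitted and assigned curve classes.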
# * hit, by the source's call; ? = inconclusive; / = no result given; [ ] = another dose, or the depositor's remark. Sampled rows, rich in hits. Any-hit rate of the full collection: about 19%. Unless noted, the call rests on the fitted dose curve; in most records, active means well fitted curve in the direction sought with a large enough effect; inconclusive means small, poorly fitted or top-dose-only effect, or another doubt; inactive means no such curve, though single readings can be large; an effect the other way counts as inactive or inconclusive. Unless noted, on the % scale 0 is the no-effect control and ±100 the full control effect.
SMILES,TDP1 cell noCPT,DT40 TDP1 CPT,IL1B secr inh,HT1080 IDH1KD tx,ELG1 DNA repair,HT1080NT lethal
CCOc1cccc(C(=O)Nc2ccccc2N2CCN(C(=O)C(C)C)CC2)c1,?,?,-53*,-2%,?,8%
CCN(c1ccccc1)S(=O)(=O)c1cccc(C(=O)N(C)CC(=O)Nc2ccc(F)c(F)c2F)c1,18µM*,15µM*,?,-3%,/,-1%[9.24 µM]
O=C(NCC1CCCO1)C(c1ccncc1)N(Cc1cccs1)C(=O)Cn1nnc(-c2ccc(F)cc2)n1 (stereo not drawn),-10%,-10%,-30,-5%,?,-19%
CCCS(=O)(=O)c1nc(S(=O)(=O)c2ccc(C)cc2)c(NCc2ccccc2Cl)s1,-28%,-30%,/,/,/,/
COc1cc(OC)c(CN2CCCN(C)CC2)cc1Br,-1%,-6%,-18,5%,-11%,3%
Cc1ccc(NC(=O)CN(C)S(=O)(=O)c2ccc3c(c2)n(C)c(=O)c(=O)n3C)cc1C,4%,7%,/,/,/,/
O=Cc1c(-c2ccc(Cl)cc2)oc2ccc(O)cc12,?,-4%,-55*,1%,/,-3%
CCOC(=O)c1ccc(-n2c(C)nc3c(cnn3-c3ccccc3Cl)c2=O)cc1,-24%,-21%,54,3%,?,17%
COc1ccc(NC(=O)CN(C)C(=O)c2cn(-c3ccccc3)nc2-c2cccnc2)cc1,?,-26%,14,-4%,?,-1%
CCOc1ccc2nc(Cl)c(/C=C/C(=O)c3ccco3)cc2c1,15µM*,10µM*,?,-7%,2%,?
C[C@H]1CN([C@@H](C)CO)C(=O)c2cccc(NC(=O)Nc3ccc(C(F)(F)F)cc3)c2O[C@@H]1CN(C)S(=O)(=O)c1ccc(Cl)cc1,8.2µM*,7.3µM*,?,26µM*,-3%,?
Cc1ccc(SCCC(=O)OCC(=O)Nc2ccc(C(N)=O)cc2)cc1,-4%,-12%,20,4%,14%,-2%[9.24 µM]
O=C(c1cccc(C(=O)N2CCN(c3ccccc3F)CC2)c1)N1CCN(c2ccccc2F)CC1,23µM*,?,-8,-21%,16µM*,-9%
CN(C)CCn1c2c(c(SCC(=O)N3CCc4ccccc43)nc1=O)CCCC2,?,-26%,-6,0%,?,1%
CC1CCN(c2c(NCC3CCC(C(=O)N4CCCCC4)CC3)c(=O)c2=O)CC1 (stereo not drawn),-2%,0%,-8,18%,?,0%
CSc1ccc(NC(=O)Nc2cccn(Cc3ccccc3F)c2=O)cc1,26µM*,?,-68*,-24%,6%,-1%
COc1ccc(/C=N/NC(=O)c2[nH]nc3c2CCc2ccccc2-3)cc1OC,2.6µM*,6.5µM*,116,?,-3%,-24%
CN(C)c1cc2c(cc1NC(=O)c1ccccc1Cl)n(C)c(=O)n2C,?,?,20,-6%,?,1%
CCOC(=O)C1=CCN(S(=O)(=O)c2ccccc2)C1c1ccccc1 (stereo not drawn),?,?,49,1%,/,1%
